Compound activity as filed in PubChem BioAssay.
PERK inhibitor – blocks human PERK kinase | Q9NZJ5 | CHO PERK-DD fusion, SEAP luminescence translation reporter | inhibition, % at 5.6 µM | 220,000 compounds, 0.17% hits | AID 1416;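 active = inhibition above the mean inhibition of all tested compounds plus 3 SD, set separately per screening campaign, cut at about 2.9% in these data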;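 also: PERK kinase domain activated by AP20187 dimerizer at 100 nM; 0% = DMSO with dimerizer and 100% = rapamycin at 8.4 µM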
WT yeast gro inh – growth inhibition of WT yeast, mitochondrial fusion screen | mitochondrial fusion phenotypic screen, WT strain | inhibition, % at 10 µM | 190,000 compounds, 2.1% hits | AID 1362; in the data active = inhibition above about 58%; tested in S. cerevisiae
ROMK mod – modulates human ROMK potassium channel activity; P48048; Tet-inducible ROMK, thallium flux fluorescence; actives lie on both sides; B-score at 10 µM; 130,000 compounds, 2% hits;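 active = signal ratio slope over the read window, or its plate-corrected B-score, at least 3 SD from the plate mean, either direction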;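 also: B-score of the F/F0 ratio slope over 7 to 12 s after thallium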
Target sequence (P48048 whole entry, looked up): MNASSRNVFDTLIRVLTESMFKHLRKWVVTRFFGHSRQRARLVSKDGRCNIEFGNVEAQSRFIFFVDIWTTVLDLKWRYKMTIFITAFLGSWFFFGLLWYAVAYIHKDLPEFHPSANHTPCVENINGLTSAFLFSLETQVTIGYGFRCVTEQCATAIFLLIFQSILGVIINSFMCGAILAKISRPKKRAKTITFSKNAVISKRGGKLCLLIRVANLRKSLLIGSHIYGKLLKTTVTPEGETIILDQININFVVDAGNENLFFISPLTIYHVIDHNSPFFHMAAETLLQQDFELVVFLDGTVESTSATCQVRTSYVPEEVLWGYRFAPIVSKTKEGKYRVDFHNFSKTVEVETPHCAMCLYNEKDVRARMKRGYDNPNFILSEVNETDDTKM
Arbovirus anti – blocks arbovirus infection; arbovirus infection cell-based antiviral screen; inhibition, % at 10 µM; 200,000 compounds, 0.37% hits; AID 1251; in the data active = inhibition above about 30%
Starred values were filed as active, the others as inactive; . = no result shown. The list is not random: actives were taken first. Their share in the collection is about 3.3%.

SMILES	PERK inhibitor	WT yeast gro inh	ROMK mod	Arbovirus anti
Nc1nc(Nc2cccc(F)c2)nc(N2CCOCC2)c1[N+](=O)[O-]	-2.3	.	-0.0764	.
O=[N+]([O-])c1ccc(C[n+]2cccc3ccc4cccnc4c32)cc1	1.2	59.0*	0.547	-32.3
CC(C)CCN(C(=S)NC(=O)C1CCCCC1)c1c(N)n(Cc2ccccc2)c(=O)[nH]c1=O	0.1	4.8	-2.05	31.8*
NC(=O)c1ccsc1NC(=O)c1ccc(N2CCCC2=O)cc1	0.0	14.9	0.487	4.5
CC1CCCC(C)N1C(=O)COc1ccc(F)cc1 (centres undefined)	-0.7	9.9	-0.238	2.9
CC(NC(=O)CCn1nc(-c2ccc(Cl)cc2)ccc1=O)c1ccccc1 (centres undefined)	0.2	3.0	-1.09	4.0
O=C(Nc1nnc(C2CC2)o1)c1ccc(S(=O)(=O)N2CCCc3ccccc32)cc1	.	62.9*	.	-7.8
Cc1ccc(N2C(=O)C3CC(c4ccccc4)=C4C5C=CC(C6C(=O)N(c7ccc(C)cc7)C(=O)C56)C4C3C2=O)cc1 (centres undefined)	0.3	-11.2	0.033	33.0*
CCc1ccccc1N1C[C@@]23C=C[C@@H](O2)C(C(=O)OCC(C)C)[C@H]3C1=O (some centres undefined)	-0.5	59.5*	0.00273	9.0
O=C(CCc1ccccc1)NNC(=S)NC(=O)c1ccc(Cl)cc1	0.7	64.5*	1.9	-25.6
O=C(Nc1ccc(NC(=O)C2CC2)nc1)c1ccncc1	1.1	3.7	-0.175	-7.0
CCOc1ccc(-c2nnc(NC(=O)c3ccc(OCC(C)C)c(OC)c3)o2)cc1	-1.1	64.2*	0.22	-17.8
CS(=O)(=O)N(Cc1ccc(Cl)cc1)c1ccc(C(=O)N/N=C/c2cc3ccccc3nc2Cl)cc1	0.1	6.6	.	-5.0
Cc1cccc2cc(/C=C3\N=C(c4ccccc4)OC3=O)c(N3CCOCC3)nc12	0.1	-0.8	-5*	2.0
NS(=O)(=O)c1ccc(N2N=C(c3ccccc3)CC2c2ccccc2)cc1 (centres undefined)	-0.2	71.9*	.	-31.9
CCc1cccc(C)c1NC(=O)CN(C)Cc1ccccc1F	-0.3	-11.7	-0.984	-0.6
C/C(CC(=O)Nc1ccc(Cl)cc1Cl)=N\NC(=O)c1ccncc1	3.1*	.	.	.
Cc1ccc(/C(O)=C2/C(=O)C(=O)N(CCN3CCOCC3)C2c2cccs2)cc1 (centres undefined)	1.2	12.5	.	0.0
Cc1ccc(OCCSCc2nnc(NC(=O)Nc3cccc(Cl)c3)s2)cc1	0.9	-9.8	.	38.0*
Cc1cc(Cl)ccc1NC(=S)N1CCN(Cc2ccc3c(c2)OCO3)CC1	-0.7	56.1	-0.451	5.4
O=C(c1ccc(COc2ccc(Cl)cc2)o1)N1CCN(Cc2ccc3c(c2)OCO3)CC1	-0.2	75.8*	.	-5.9
COCCN(C(=O)Cc1cccs1)C(C(=O)NCc1ccc(OC)cc1)c1ccc(C(C)C)cc1 (centres undefined)	-2.0	61.3*	.	-21.1
O=c1[nH]c(SCc2nc3c(cnn3-c3ccccc3)c(=O)[nH]2)nc2ccccc12	1.6	11.7	-0.421	9.5
CCOC(=O)/C(=N/Nc1ccc(C)cc1)S(=O)(=O)c1ccc(Cl)cc1	-0.4	57.6	-0.4	-1.7
CCOc1ccc(NC(=O)CSc2nnc(-c3ccco3)n2C)cc1	-0.1	95.3*	.	1.3
SMILES	PERK inhibitor	WT yeast gro inh	ROMK mod	Arbovirus anti
CN(C)CC/C=C1\c2ccccc2Sc2ccc(Cl)cc21	-1.3	86.8*	.	-44.2
COC(=O)c1cn(NC(=O)/C=C/c2ccc(OC)c(OC)c2)c(=O)c2ccccc12	0.7	-11.8	.	-1.5
O=C(Nc1ccccc1)c1cc(-c2ccccc2Cl)no1	-0.7	-3.8	.	5.9
Cc1ccc(NC(=O)c2cc(-c3ccccc3)nn2-c2ccccc2)c(Br)c1	0.3	64.6*	-0.0725	13.2
CC1CCc2c(sc(NC(=S)NC(=O)c3ccccc3)c2C#N)C1 (centres undefined)	0.2	.	.	.
O=C(COC(=O)c1ccccc1C(=O)c1ccc(Cl)c([N+](=O)[O-])c1)NC1CCCCCC1	2.5	77.7*	-1.84	-30.5
Cc1ccc(NC(=O)C(OC(=O)c2ccc(O)cc2)c2ccccc2)cc1Cl (centres undefined)	-0.3	89.2*	0.318	-44.8
COc1ccc(Cc2nnc(NC(=O)Cn3cnc4c3c(=O)n(C)c(=O)n4C)s2)cc1	1.8	1.2	0.254	0.5
Cc1ccc(C2=N/C(=C/N3CCOCC3)C(=O)O2)cc1	0.7	5.8	.	9.9
O=C1CSC(c2ccc(F)cc2)N1c1nnc(C23CC4CC(CC(C4)C2)C3)s1 (centres undefined)	0.2	-9.4	-0.242	-5.4
O=C(NC(=S)N1CCN(Cc2ccc3c(c2)OCO3)CC1)c1ccc(Cl)cc1	-0.3	61.7*	.	-8.4
COc1cc(OC)c(-c2c3cc(O)c(=O)cc-3oc3cc(O)c(O)cc23)cc1OC	-0.2	59.4*	.	-16.9
c1ccc(N/N=C2\CCCc3ccccc32)nc1	0.4	64.9*	-0.306	-33.7
O=C(NNS(=O)(=O)c1ccccc1[N+](=O)[O-])c1ccccc1[N+](=O)[O-]	-0.9	2.1	1.56	4.4
